Screens: PubChem BioAssay, National Center for Advancing Translational Sciences (NCATS)
Many of the other results were omitted from the sample, so hits are more common in it than they were.
HT1080 IDH1KD tx: kills HT-1080 cells with IDH1 knockdown | HT-1080 IDH1 knockdown viability, ATP luminescence, 48 h | Potency, µM (top dose mostly 46.1 µM), without a hit: top-dose activity, negative = toxicity, usual class: cytotoxic | 360,000 tested, 2% active | AID 686971;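 note: potency is the fitted concentration of half-maximal effect; 0% = DMSO wells and -100% = cell-free medium wells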
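After a 2 h attachment period, IDH1KD HT-1080 cells took pin-transferred compound for 48 h at 37 °C; ATP-based luminescence after 10 min room-temperature reagent incubation reported viability.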
12-LOX inh: ALOX12 (human) lipoxygenase inhibition. P18054. purified 12hLO, xylenol orange hydroperoxide absorbance. Potency, µM (series often up to 108 µM), for the others: at the highest dose activity change, negative = inhibition, most hits filed as inhibitors. 580,000 tested, 1.1% active; note: potency is the fitted concentration of half-maximal effect
Target sequence (P18054 whole entry, looked up): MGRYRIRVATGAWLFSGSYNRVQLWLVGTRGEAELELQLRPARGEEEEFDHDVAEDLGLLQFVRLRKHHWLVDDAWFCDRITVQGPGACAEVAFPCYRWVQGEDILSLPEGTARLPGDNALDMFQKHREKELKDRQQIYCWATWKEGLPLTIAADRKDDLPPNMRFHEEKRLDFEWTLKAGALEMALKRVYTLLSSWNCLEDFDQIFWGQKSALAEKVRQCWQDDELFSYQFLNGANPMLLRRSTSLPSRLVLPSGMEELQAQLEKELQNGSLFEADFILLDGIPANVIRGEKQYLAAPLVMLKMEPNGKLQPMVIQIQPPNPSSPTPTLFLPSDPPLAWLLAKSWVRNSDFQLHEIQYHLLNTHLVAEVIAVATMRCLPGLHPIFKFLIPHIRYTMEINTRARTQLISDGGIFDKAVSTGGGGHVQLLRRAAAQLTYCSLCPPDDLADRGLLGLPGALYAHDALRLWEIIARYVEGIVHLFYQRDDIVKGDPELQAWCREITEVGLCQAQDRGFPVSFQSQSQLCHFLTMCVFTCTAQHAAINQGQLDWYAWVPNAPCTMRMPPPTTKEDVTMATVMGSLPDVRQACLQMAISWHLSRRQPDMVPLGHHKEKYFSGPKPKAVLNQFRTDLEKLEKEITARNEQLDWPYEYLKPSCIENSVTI
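Purified human 12hLO (150 nM final) in 25 mM Hepes, 0.01% Triton X-100, pH 7.0 was preincubated 15 min at room temperature with compound. Then 40 uM arachidonic acid was added, 30 min. Hydroperoxide was read by Fe-XO absorbance ratio 573/405 nm.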
IL-1B inflam inh: inhibitors of inflammasome signaling (IL-1 beta secretion). THP-1 LPS/ATP IL-1B secretion, AlphaLISA, 16 h; hits give low values. activity change, % at 57.5 µM. 360,000 tested, 4.7% active; in the data active = activity change below about -50%; inconclusive = mostly about -30% to -49%
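Secreted IL-1B measured by AlphaLISA bead assay after 16 h compound exposure of THP-1 cells; compounds (final up to 57.5 uM) added 1 h before LPS (250 ng/mL) and ATP (1.25 mM) stimulation; lower signal means less secretion.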
DT40 TDP1 CPT: DT40-hTDP1 cell growth loss with CPT; chicken DT40 Tdp1-/-;hTDP1 cells + 20 nM CPT, ATP luminescence, 48 h; Potency, µM (top dose mostly 46.2 µM), without a hit: top-dose activity change, negative = growth inhibition, actives largely listed as inhibitors; 420,000 tested, 12% active; note: potency is the fitted concentration of half-maximal effect; nearly all actives have a fitted effect of over 55% in size
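Chicken DT40 Tdp1-/- cells complemented with human TDP1, 400 cells/well, exposed to compounds plus 20 nM camptothecin for at least 48 h at 37 C; viability read as ATP content by CellTiter-Glo luminescence.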
HT1080NT lethal: kills 2HG-producing HT-1080-NT fibrosarcoma cells; 360,000 tested, 1.6% active; AID 686970; HT-1080-NT fibrosarcoma viability, CellTiter-Glo ATP luminescence, 48 h; Potency, µM (series often up to 46.1 µM), inactives show at the top dose activity, negative = less viability, actives largely listed as cytotoxic;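 note: NT is the 2HG producing partner of a matched IDH1 knockdown line; potency is the fitted concentration of half-maximal effect; 0% = DMSO-treated cells and -100% = media-only wells without cells; nearly all actives have a fitted effect of over 55% in size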
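Viability by CellTiter-Glo luminescence after 48 h compound exposure at 37C of HT-1080-NT cells (750/well, RPMI, 5% FBS). % activity scaled between DMSO wells and medium-only wells, then curve-fitted and categorized by curve class.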
DT40 TDP1 no CPT: qHTS for Inhibitors of human tyrosyl-DNA phosphodiesterase 1 (TDP1): qHTS in cells in absence of CPT; DT40 Tdp1-/- hTDP1 cells, no CPT, ATP luminescence, 48 h; Potency, µM (top dose mostly 46.2 µM), for inactives: at the highest dose activity change, negative = growth inhibition, most hits filed as inhibitors; 420,000 tested, 15% active; AID 686978, 2013; note: potency is the fitted concentration of half-maximal effect; nearly all actives have a fitted effect of over 55% in size
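Luminescent ATP content (CellTiter-Glo) served as the growth readout. Knockout chicken DT40 cells expressing human TDP1 were exposed to compounds without camptothecin for a minimum 48 hr at 37 °C.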
* hit, by the source's call; ? = inconclusive; / = no result shown; ! = not confirmed by another sample; [ ] = remark or other dose. Unless noted, calls come from the whole dose curve; as a rule, active = well fitted curve in the direction sought with a large enough effect; inconclusive = small, poorly fitted or top-dose-only effect, or another doubt; inactive = no such curve, though single readings can be large; an effect the other way counts as inactive or inconclusive. Unless noted, % is set by controls: 0 for no effect and ±100 for the full control effect.

SMILES	HT1080 IDH1KD tx	12-LOX inh	IL-1B inflam inh	DT40 TDP1 CPT	HT1080NT lethal	DT40 TDP1 no CPT
Cn1ccnc1CNC(=O)C[C@@H]1C[C@H]2O[C@H](CNC(=O)NC3CCCCC3)[C@@H](O)[C@H]2O1	/	21%	/	/	/	/
COCCNC(=O)[C@H]1C[C@H](Oc2cccnc2)CN1S(=O)(=O)c1ccc(OC)cc1	/	1%	/	/	/	/
O=C(CSc1nnc(Cc2csc(Nc3cccc(Cl)c3)n2)o1)N1CCc2ccccc21	-8%	0%	?	18µM*	-12%	21µM*
O=C(CSc1nnnn1-c1ccc(O)cc1)c1cc2ccccc2o1	-3%	32%	5	13µM*	2%	?
OCC1(Cc2ccc(F)cc2F)CCCN(CCCc2ccccc2)C1 (stereo unspecified)	-7%	4%	-55*	?	-2%	15µM*
O=C(O)CCCC(=O)OCCCc1ccccc1	/	15%	/	/	/	/
Cc1ccc(C(=O)N2CCN(c3ccccc3)CC2)cc1S(=O)(=O)N1CCOCC1	-11%	1%	-2	?	-8%	?
CC(C)c1ccc(C(=O)CN2C(=O)NC3(CCc4ccccc43)C2=O)cc1 (stereo unspecified)	?	-11%	?	?	-13%	21µM*
CC(C)CCN1CCC(O)(c2csc(CN3CCN(c4ccccn4)CC3)n2)CC1	/	65%[176 µM]	/	/	/	/
c1ccc(CCCCN2C(Nc3ccccc3)=NC[C@@H]2Cc2ccccc2)cc1	-5%	?	-55*	?	-23%	23µM*
O=C(c1ccc(F)c(Cl)c1)N1CCN(C(=O)c2nnn3c2COC(c2ccccc2)C3)CC1 (stereo unspecified)	/	8%	/	/	/	/
Cc1ccc2[nH]cc(C(C(=O)O)N3CCN(c4cccc(Cl)c4)CC3)c2c1 (stereo unspecified)	/	2%	/	/	/	/
CCN(CC)S(=O)(=O)c1ccc(N2CCN(c3ccccc3O)CC2)nc1	-27%	-6%	-5	?	?	21µM*
S=C(NCc1ccco1)Nc1ccc(Cl)c(Cl)c1	?	28µM*	-101*	?	?	?
COc1ccc(-c2c(C#Cc3ccsc3)c3cc(-c4ccc(C(N)=O)cc4)ccc3n2C)cc1	-10%	-3%	-7	23µM*	12%	?
COc1cc(C(=O)NC(=S)Nc2ccc3ccccc3c2)cc(OC)c1OC	?	18µM*	52	23µM*	?	23µM*
O=C(NCC(c1ccco1)N1CCc2ccccc21)C(=O)Nc1ccccc1 (stereo unspecified)	-4%	?	27	-35%	-14%	?
O=C1C(SCCO)=C(SCCO)C(=O)c2ccccc21	?	?	-54*	0.052µM*	-84%	0.16µM*
COC[C@@H]1[C@H](C(=O)Nc2cc(OC)ccc2OC)CCC(=O)N1C	/	60%	/	/	/	/
C=C[C@](C)(O)CCC1C(=C)CC(O)C2C(C)(C)CCCC12C (stereo partly specified)	/	/	/	?	/	9.2µM*
O=C(NC(=S)NC1C2CC3CC(C2)CC1C3)C12CC3CC(CC(C3)C1)C2 (stereo unspecified)	1%	?	-7	?	14%	15µM*
Cc1cc(C)c2cc(C#N)c(N3CCCC3)nc2c1	-1%	?	-9	-14%	1%	?
CCC1CCCCN1S(=O)(=O)c1ccc(NC(=O)c2ccncc2)cc1 (stereo unspecified)	-14%	245%	-3	16µM*	-17%	12µM*
CC(=O)c1cccc(NC(=O)CCSC2CCc3ccccc3NC2=O)c1 (stereo unspecified)	/	28%	/	/	/	/
S=C(NCCN1CCOCC1)N/N=C/c1ccccc1	8%	0%	20	11%	12%	-3%
COc1cc(C(=O)N2CCN(c3ccc(C)cc3C)CC2)cc(OC)c1OC	5.8µM*	264%	95	2.9µM*	4.6µM*	3.7µM*
COc1ccc(C(=O)NNC(=O)C(NC(=O)c2cc(OC)cc(OC)c2)C(C)C)cc1 (stereo unspecified)	16%	0%	-22	19%	10%	20%
